A selection: hits, their analogues and other compounds. The true share with any hit is near 3.7%.
Tau fluor counter: counter-screen for tau fibril formation inhibitors; tau K18 P301L Alexa594 fluorescence, heparin fibrillization; Potency, µM (highest dose often 57.7 µM); hit rate 0.93% among 280,000; AID 1463; further: nearly all actives have a fitted effect of over 55% in size
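Human tau K18 P301L (15 uM unlabeled, 0.24 uM Alexa 594-labeled) in 100 mM sodium acetate pH 7 with 20 uM heparin, 6 hr at 37 C. ThT 30 uM added, 1 hr ambient; Alexa 594 FP and total fluorescence read at 555/632 nm.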
HTT cytoprotect: cytoprotection in Huntington HTT-Q103 PC12 cell model; PC12 HTT-Q103 induced, cytoprotection, ATP luminescence, 40 h; Potency, µM (top dose mostly 56.4 µM), usual class: activators; hit rate 0.14% among 230,000; AID 1471; further: nearly all actives have a fitted effect of over 45% in size
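Readout: ATPlite luminescence (ATP level). Model: stable PC12, inducible Htt exon1 Q103-GFP. Inducer: tebufenozide, 100 nM final. Compounds: dose series. No G418 in medium.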
Tau FP inhib: blocks human tau fibril formation measured by polarization. P10636. K18 P301L tau heparin fibrillization, Alexa594 FP, 6 h. Potency, µM (titrated, usually from 57.7 µM), usual class: inhibitors. hit rate 0.39% among 280,000; further: nearly all actives have a fitted effect of over 55% in size
Target sequence (P10636 561-689 P618L limits assumed): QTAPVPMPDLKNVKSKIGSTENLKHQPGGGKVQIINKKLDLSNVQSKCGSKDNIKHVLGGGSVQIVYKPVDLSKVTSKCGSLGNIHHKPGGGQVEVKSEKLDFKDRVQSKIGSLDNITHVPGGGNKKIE
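FP of Alexa 594-tau after heparin (20 uM) induction. Substrate: human K18 P301L, 15 uM unlabeled, 0.24 uM labeled. Buffer 100 mM sodium acetate pH 7. 6 hr, 37 C.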
Tau fibril ThT: inhibitors of human tau fibril formation, thioflavin T binding | P10636 | recombinant tau K18 P301L (four-repeat tau fragment), heparin-induced fibrillization, ThT fluorescence | Potency, µM (doses to about 57.4 µM), hits mostly inhibitors | hit rate 2.1% among 270,000; further: nearly all actives have a fitted effect of over 55% in size
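In this qHTS, human K18 P301L tau is incubated with compound and heparin for 6 hr at 37 C, and Thioflavin T fluorescence then reports fibril load.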
HttQ103 aggreg: inhibitors of mutant huntingtin aggregate formation in PC12 cells. PC12 HttQ103-GFP aggregates, Acumen cytometry, 40 h. Potency, µM (series often up to 46.1 µM), most hits filed as inhibitors. hit rate 1.1% among 220,000; further: nearly all actives have a fitted effect of over 60% in size
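Inducible Q103 Huntingtin exon 1–GFP PC12 line, 1500 cells/well in phenol red free DMEM with 5% equine and 5% calf serum. Tebufenozide 100 nM induced expression; compounds titrated; aggregates quantified by cytometry.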
Of the large screens only hits and unclear results are named; the others gave an inactive call; [ ] = remark or other dose. The call rests on the fitted dose curve; in most records, active means well fitted curve in the direction sought with a large enough effect; inconclusive means small, poorly fitted or top-dose-only effect, or another doubt; inactive means no such curve, though single readings can be large; an effect the other way counts as inactive or inconclusive.

O=C(NCc1ccco1)c1cnc2ccccn2c1=O	none
CC(Cc1ccc(O)c(O)c1)C(C)Cc1ccc(O)c(O)c1 (stereo unspecified)	Tau fluor counter 15.8µM[quencher], HTT cytoprotect inconclusive, Tau fibril ThT inconclusive
O=C(O)COc1ccccc1C(Nc1ccccn1)c1cc(Cl)c2cccnc2c1O (stereo unspecified)	Tau FP inhib inconclusive, Tau fibril ThT 13µM
COc1cccc([C@@H]2Oc3ccc(OC)cc3/C(=N/O[C@@H](C)c3cn([C@H]4COC[C@H]4O)nn3)[C@@H]2O)c1	none (no result: HttQ103 aggreg)
O=C(CNc1cccc2ccccc12)N/N=C/c1ccc[nH]1	Tau fibril ThT inconclusive
COCCNc1ncnc2ccc(-c3ccc(C(=O)N(C)C)cc3)cc12	none (no result: Tau fluor counter, Tau FP inhib, Tau fibril ThT, HttQ103 aggreg)
Cc1cccc(N/N=C(\C=N\N)C(=O)c2ccc(Br)cc2)c1	Tau fluor counter 11µM[quencher], Tau FP inhib inconclusive, Tau fibril ThT 14µM
COc1cccc(/C=N/NC(=O)c2cc3c(OC)cccc3[nH]2)c1O	Tau fibril ThT inconclusive, HttQ103 aggreg 2.24µM
O=C(NCCc1ccccc1)c1ccc(NCC2CCCO2)c([N+](=O)[O-])c1 (stereo unspecified)	Tau fibril ThT 16µM
CC1CCN(S(=O)(=O)c2cn(CC(=O)Nc3ccc(F)c(Cl)c3)c(=O)c3ccccc23)CC1	Tau fluor counter inconclusive, Tau FP inhib 10µM (no result: HTT cytoprotect, HttQ103 aggreg)
CCOC(=O)C1=C(C)NC(SCc2cc(=O)[nH][nH]2)=C(C#N)C1c1cccs1 (stereo unspecified)	Tau fluor counter inconclusive, Tau FP inhib inconclusive, Tau fibril ThT 12.6µM
Cc1cccc2c1N(CCCOc1ccccc1)C(=O)C2=O	Tau fibril ThT inconclusive
COc1ccc(NC(=O)CSc2nc(-c3ccc(OC)c(OC)c3)[nH]c2-c2ccc(C)cc2)cc1	Tau fluor counter 4.47µM[quencher] (no result: HTT cytoprotect, HttQ103 aggreg)
CCN1/C(=C/C=C/c2oc3ccc(-c4ccccc4)cc3[n+]2CC)Oc2ccc(-c3ccccc3)cc21	Tau fluor counter 3.98µM[fluorescent], Tau FP inhib inconclusive, Tau fibril ThT inconclusive, HttQ103 aggreg 0.355µM
Cc1ccc(C2NCCS2)cc1 (stereo unspecified)	Tau FP inhib inconclusive, Tau fibril ThT 22µM (no result: HTT cytoprotect)
CC(C)(C)c1ccc(CNc2cc(N3CCOCC3)ccc2[N+](=O)[O-])cc1	Tau fluor counter 4µM[quencher], Tau FP inhib 28µM, Tau fibril ThT 7.1µM, HttQ103 aggreg inconclusive
CSc1ccccc1NC(=O)C1=CC(c2ccc3c(c2)OCO3)=NS(=O)(=O)N1C	Tau FP inhib inconclusive (no result: HTT cytoprotect, HttQ103 aggreg)
Cc1cccc(N=N/C(=C\O)C(=O)c2ccc(Br)cc2)c1	Tau fibril ThT 22µM, HttQ103 aggreg inconclusive
COc1ccc(NC(=O)CSc2nc(-c3cccc(C)c3)[nH]c2-c2ccccc2)cc1OC	Tau fluor counter 8.91µM[quencher], Tau fibril ThT inconclusive (no result: HTT cytoprotect, HttQ103 aggreg)
CCN1CCN(Cc2c(O)ccc3c(C)c(-c4ccc(OC)cc4)c(=O)oc23)CC1	Tau fibril ThT inconclusive (no result: HTT cytoprotect, HttQ103 aggreg)
COc1cc(OC)c(NC(=O)CN2C(=O)CCn3nc(-c4cccn4C)cc32)cc1Cl	none (no result: HTT cytoprotect, HttQ103 aggreg)
Cc1cc(C)c(S(=O)(=O)OC[C@H]2C=CC[C@@H](CCC[C@H]3O[C@H](C(=O)OC(C)C)CC[C@@H]3C)O2)c(C)c1	none (no result: HttQ103 aggreg)
Cc1ccc(C(=O)Nc2cccc(C(F)(F)F)c2)cc1NC(=O)c1csc(-c2ccncc2)n1	none
CN(C)C(=O)c1ccc(NC(=O)c2cncc(Br)c2)cc1	HttQ103 aggreg 15.8µM
Cc1c(-c2csc(N)n2)cnn1C	none
CC(C)C(=O)N1CCN(c2ccc([N+](=O)[O-])c(NC(C)c3ccccc3)c2)CC1 (stereo unspecified)	Tau fibril ThT 16µM
Cc1cc(C)cc(NC(=O)/C=C/c2ccc([N+](=O)[O-])s2)c1	HTT cytoprotect inconclusive, Tau fibril ThT inconclusive, HttQ103 aggreg inconclusive
Cc1ccc(-n2[nH]c(C)c(/C=N/c3ccccn3)c2=O)cc1	none
C=C(C)COc1ccc(-c2[nH]ncc2Oc2cccc(OC)c2)c(O)c1	Tau fluor counter 8.9µM[quencher], Tau FP inhib inconclusive, HttQ103 aggreg inconclusive
O=C(CSc1nnc(-c2ccccc2Br)n1-c1ccccc1)c1ccc(F)cc1	none (no result: HTT cytoprotect, HttQ103 aggreg)
C[N+](C)(C)c1nc(N)nc2c1ncn2[C@H]1O[C@@H](CO)[C@@H](O)[C@H]1O	none (no result: Tau fluor counter, Tau FP inhib, Tau fibril ThT, HttQ103 aggreg)
CCc1cccc2c3c([nH]c12)[C@](CC)(CC(=O)O)OCC3	none (no result: Tau fluor counter, Tau FP inhib, Tau fibril ThT, HttQ103 aggreg)
O=C(CNc1cccc2ccccc12)N/N=C/C(Br)=C/c1ccccc1	Tau fluor counter 14.1µM[quencher], Tau fibril ThT inconclusive
O=C(N/N=C/c1ccccc1)c1c(O)c2ccccc2[nH]c1=O	HttQ103 aggreg 22µM
O=[N+]([O-])c1cc(S(=O)(=O)Nc2cccc(C(F)(F)F)c2)ccc1-n1nnc2ccccc21	Tau fluor counter inconclusive, Tau FP inhib inconclusive, Tau fibril ThT inconclusive, HttQ103 aggreg 11.2µM
C[C@H]1Cc2c(COc3ccccc3)nc3c(c2CO1)CN(C(=O)C1CC1)CC3	HTT cytoprotect inconclusive (no result: HttQ103 aggreg)
C=C(C)COc1ccc(-c2[nH]ncc2Oc2ccccc2OCC)c(O)c1	Tau fluor counter 4µM[quencher], Tau FP inhib inconclusive, Tau fibril ThT inconclusive, HttQ103 aggreg inconclusive
Cn1c(=O)n(CC(=O)N2CCN(c3nnc(-c4ccccc4)c4ccccc34)CC2)c2ccccc21	HttQ103 aggreg 14µM
O=C(NC1CCCCC1)c1ccc(CSc2nc3ccncc3n2Cc2cccc(F)c2)cc1	Tau fluor counter inconclusive, Tau fibril ThT inconclusive (no result: HTT cytoprotect, HttQ103 aggreg)
COC(=O)c1ccc(CC(=O)c2c(C)cc(O)cc2O)o1	Tau fluor counter inconclusive, Tau FP inhib inconclusive, Tau fibril ThT 28µM
Nc1cc(-c2ccc(Br)cc2)nn1S(=O)(=O)c1cccc2nsnc12	Tau fluor counter 13µM[quencher], Tau fibril ThT inconclusive, HttQ103 aggreg 25µM
COc1ccc(-c2csc(Nc3ccc(S(N)(=O)=O)cc3)n2)cc1OC	Tau fluor counter inconclusive, Tau fibril ThT inconclusive, HttQ103 aggreg inconclusive
Cn1nnnc1SCCCNCc1cc(Br)ccc1OCc1ccccc1	none (no result: HTT cytoprotect, HttQ103 aggreg)
COc1cc(C2CC(=O)N3CN(Cc4ccco4)CSC3=C2C#N)ccc1OCc1ccccc1 (stereo unspecified)	Tau fluor counter inconclusive, Tau FP inhib inconclusive, Tau fibril ThT 20µM
Cc1cc(=O)n2nc(N3CCC(C(=O)Nc4ccc(Br)c(C)c4)CC3)sc2n1	Tau fibril ThT inconclusive (no result: HTT cytoprotect, HttQ103 aggreg)
COc1ccc(Nc2nnc(-c3ccc(C)c(S(N)(=O)=O)c3)c3ccccc23)cc1	Tau fluor counter inconclusive, Tau fibril ThT inconclusive (no result: HTT cytoprotect, HttQ103 aggreg)
COc1ccccc1Nc1nc(-c2cccc(N3C(=O)c4ccccc4C3=O)c2)cs1	Tau fluor counter inconclusive, Tau fibril ThT inconclusive
Cc1ccccc1C(=O)N(Cc1ccc(N(C)C)cc1)Cc1ccco1	Tau fibril ThT inconclusive (no result: HTT cytoprotect, HttQ103 aggreg)
CCOC(=O)c1c(NC(=O)/C=C/C(=O)O)sc(C)c1-c1ccc(Cl)cc1	Tau FP inhib inconclusive, Tau fibril ThT 32µM
CC(=O)N1CCN(c2ccc([N+](=O)[O-])c(NCC3CCCO3)c2)CC1 (stereo unspecified)	Tau fibril ThT 14µM
CSc1ccc(CCNC(=O)CCCn2c(=O)c3cccn3c3ccccc32)cc1	Tau fibril ThT inconclusive (no result: HTT cytoprotect, HttQ103 aggreg)
CCOc1cc(/C=N\Nc2ccc([N+](=O)[O-])cc2)ccc1OCC(=O)Nc1ccc(C)c(C)c1	Tau fluor counter inconclusive, Tau fibril ThT 2.24µM
Cc1ccc(-c2nnc(SCC(=O)NCCC(C)C)nc2-c2ccc(C)cc2)cc1	none (no result: HTT cytoprotect, HttQ103 aggreg)

Assay outcomes as filed in PubChem.
